In the supplement of paper PMC6555819:

Tests used:
Assay in all cases: PBM binding z-score (relative to random genomic background probes); higher = stronger binding; sequences stand for … in GC…GCGATTGACAGCGTAGAATGAAGG
[1] = tested on: FXR:RXRa (NR concentration 270 nM, RXRa partner concentration 90 nM)
Method in brief: (§1)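 Antibodies against each partner of ligand-free nuclear receptor dimers (one per run) detected binding on custom Agilent 4×180K protein-binding microarrays after 1 h incubation. The double-stranded probes had 34-nt variable regions carrying direct-repeat seeds, single-nucleotide variants, half-site ablations and random human genomic background sequences. Binding z-scores, from regression-normalized fluorescence, use the random background probes as reference.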

[2] = tested on: LXRa:RXRa (NR concentration 270 nM, RXRa partner concentration 90 nM)
Method in brief: as §1

[3] = tested on: LXRa homodimer (NR concentration 270 nM)
Method in brief: as §1

[4] = tested on: LXRb:RXRa (NR concentration 270 nM, RXRa partner concentration 90 nM)
Method in brief: as §1

[5] = tested on: LXRb homodimer (NR concentration 270 nM)
Method in brief: as §1

[6] = tested on: PPARa:RXRa (NR concentration 270 nM, RXRa partner concentration 90 nM)
Method in brief: as §1

[7] = tested on: PPARg:RXRa (NR concentration 180 nM, RXRa partner concentration 90 nM)
Method in brief: as §1

[8] = tested on: PPARg:RXRa 270nM:90nM, anti-RXR (NR concentration 270 nM, RXRa partner concentration 90 nM)
Method in brief: as §1

[9] = tested on: PPARg:RXRa 30nM:10nM, anti-RXR (NR concentration 30 nM, RXRa partner concentration 10 nM)
Method in brief: as §1

[10] = tested on: PPARg:RXRa 90nM:30nM, anti-RXR (NR concentration 90 nM, RXRa partner concentration 30 nM)
Method in brief: as §1

[11] = tested on: PPARg:RXRa DBDmut IVT, anti-RXR (DBD mutation: RXRa K156A/R161A, NR concentration 270 nM, RXRa partner concentration 90 nM)
Method in brief: as §1

[12] = tested on: PPARg:RXRa IVT, anti-PPARg (NR concentration 270 nM, RXRa partner concentration 90 nM)
Method in brief: as §1

[13] = tested on: PPARg DBDmut:RXRa IVT, anti-PPARg (DBD mutation: PPARg1 K132A/R137A, NR concentration 270 nM, RXRa partner concentration 90 nM)
Method in brief: as §1

[14] = tested on: PPARg DBDmut IVT, anti-PPARg (DBD mutation: PPARg1 K132A/R137A, NR concentration 270 nM)
Method in brief: as §1

[15] = tested on: PPARg homodimer (NR concentration 180 nM)
Method in brief: as §1

[16] = tested on: PXR:RXRa (NR concentration 270 nM, RXRa partner concentration 90 nM)
Method in brief: as §1

[17] = tested on: PXR homodimer (NR concentration 270 nM)
Method in brief: as §1

[18] = tested on: RARa:RXR (NR concentration 270 nM, RXRa partner concentration 90 nM)
Method in brief: as §1

[19] = tested on: RARa homodimer (NR concentration 270 nM)
Method in brief: as §1

[20] = tested on: RARb:RXRa (NR concentration 270 nM, RXRa partner concentration 90 nM)
Method in brief: as §1

Sequence	PBM binding z-score [1]	PBM binding z-score [2]	PBM binding z-score [3]	PBM binding z-score [4]	PBM binding z-score [5]	PBM binding z-score [6]	PBM binding z-score [7]	PBM binding z-score [8]	PBM binding z-score [9]	PBM binding z-score [10]	PBM binding z-score [11]	PBM binding z-score [12]	PBM binding z-score [13]	PBM binding z-score [14]	PBM binding z-score [15]	PBM binding z-score [16]	PBM binding z-score [17]	PBM binding z-score [18]	PBM binding z-score [19]	PBM binding z-score [20]
CCAGACAGGTGAAACGTAACTCAGTCTGGTACGC	-0.253	-0.0571	-0.351	-0.105	-0.651	0.658	0.947	0.946	-0.101	0.589	2.48	0.769	-0.823	-0.558	0.378	-0.325	-0.322	0.0493	0.128	0.621
ATCTCTAGGTAAAGATAGTTTAGTGAATGCAAAT	0.535	0.896	0.494	0.361	0.415	0.104	0.777	0.218	0.448	0.329	1.81	2.04	1.07	0.379	0.699	0.277	0.329	-0.0138	0.933	0.0107
CGATCTAGGTCATTGACAGGACAGTGAATAGTAA	4.68	2.86	0.511	2.07	0.134	4.52	6.86	6.06	3.13	5.68	7.84	7.9	1.48	1.96	1.92	1.64	0.255	2.35	0.361	3.61
CGTCCAAGGTCAAGGTCTGTGAAAGAGACTCGAA	7.12	4.99	0.422	3.92	0.346	5.39	4.93	5.76	1.41	3.96	3.42	3.88	2.1	0.39	4.29	3.72	0.462	4.54	1.7	5.24
CCGACTGGGGCAGAAAGGTTACCCTACCATCCGG	0.191	0.465	-0.126	0.448	-1.02	1.5	1.17	2.33	0.336	1.78	1.23	1.93	-1.08	-1.51	0.207	0.618	-0.304	1.34	-0.533	1.73
TCTTGTAGATCAACAGGAGGATAAGAAAGATCGA	0.307	0.0206	-0.000187	0.226	-0.349	0.337	0.379	0.997	2.56	1.61	1.64	0.232	0.62	0.57	0.00545	0.187	0.0396	0.295	-0.0742	-0.284
ACTCGGAGGACAAAGGTCCGAGCTACGCCAGTGA	-0.0908	0.0119	-0.328	-0.654	-0.577	0.672	1.66	2.29	0.616	2.38	0.177	0.313	-0.996	-0.635	-0.36	-0.365	-0.238	-0.334	-0.387	1.29
ATCGAACGGTCGTGAGGTGAGTATACAGAAAGGC	0.0725	-0.0756	-0.243	-0.299	-0.457	0.134	0.66	-0.0797	-0.119	-0.0767	-0.977	0.391	0.438	0.339	0.0797	0.0108	-0.33	0.461	0.0209	1.08
GATCGGAGGACAAGGTCAGAGCTTTGTCCGTAGA	1.55	1.42	-0.502	0.993	-1.3	2.42	1.07	2	-0.141	1.17	-0.00086	0.881	-0.747	-1.99	0.29	1.76	-0.362	2.03	-0.62	3.47
CCTACTGGGCCACGAAAGGTCACTGATTCAGTGA	2.97	4.41	2.54	3.75	-0.0263	4.32	5.13	4.98	2.2	4.02	5.42	6.08	0.0808	0.166	1.93	4.63	0.0856	4.94	0.447	4.07
CGTCCCAGGTCAGCAGGTCAGTGAAAGCGACGTG	3.56	2.34	0.419	1.95	-0.0332	3.49	2.6	2.88	0.0912	1.51	1.69	2.71	-0.717	-0.861	1.2	2.16	-0.206	3.19	0.0121	4.12
GCTTACGGGCCAAAGGTTATAGCATGAATAGAAT	1.52	1.75	-0.0531	2.24	-0.287	4.59	8.48	7.11	6.58	7.83	1.06	3.69	-0.252	0.373	0.626	2.27	0.0168	3.13	0.0801	1.81
CCTATTAGTTGACCATAAGGGCAACCAAAGCTCG	1.06	0.507	0.675	0.965	0.552	0.948	0.604	0.461	0.262	0.51	0.357	0.63	0.3	0.552	1.72	1.18	1	1.47	2.44	1.62
TTGCCAAGGTGAGCTGAGGTCGTTGATCCAACTC	1.5	0.918	-0.266	0.415	-1.74	1.46	-0.358	0.302	-0.768	-0.564	0.582	1.28	-1.28	-1.13	-0.789	4.61	0.057	1.33	-0.704	1.73
CCTCGGAGGACAGCAGGAGGTCAGAGCTGCCAGA	0.706	1.02	0.292	0.728	-0.764	1.48	-0.245	-0.0312	-1.08	-0.248	-0.448	-0.212	-1.03	-2.54	1.7	1.55	0.245	1.79	0.518	2.62
ATCTCTAGGTAAGACTTAGTTCAGTGAAGAACGC	0.399	0.643	0.399	0.303	0.796	0.394	0.205	0.542	0.399	0.438	1.88	1.57	0.722	0.771	1.4	0.684	0.67	0.614	1.01	0.573
CCTATTAGTCGACCATAAGGGCAACCGAAGCTCG	0.245	0.0274	-0.217	0.208	0.406	0.539	0.531	0.353	-0.22	0.358	0.311	-0.00504	0.93	-1.02	0.749	0.26	0.25	0.415	0.709	1.24
CCGACTGGGGCAGAAAGTTTACCATACCATCCGG	-0.706	-0.595	-0.267	-0.494	-0.896	-0.213	0.681	0.251	-0.507	-0.116	1.85	0.907	-1.52	-1.73	0.00802	-0.282	0.645	-0.677	-0.166	0.775
CCTCGGAGGAAAACAGGAGGTCAGAGCTGCCAGA	0.663	1.69	1.63	1.44	-0.702	2.13	0.128	-0.0182	-0.762	-0.104	-0.518	0.00562	-1.65	-1.51	1.04	1.5	0.172	1.95	0.262	1.53
GCTAGCAGGCCATTCGGGTCACTCAATGACGGGC	1.03	0.603	-0.377	0.577	-1.07	1.9	0.695	0.555	-0.392	0.105	1.31	1.58	-0.52	-0.659	0.0772	1.83	1.45	1.71	-0.872	1.96
TCTTGTAGATCAGCAGGAGGTTAAGAAAGATCGA	-0.201	0.985	-0.411	0.538	-0.736	1.03	-0.21	1.36	2.16	1.74	1.2	0.727	0.985	0.0884	-0.244	0.907	-0.404	0.574	-0.978	0.468
ATCTCTAGGTAAAAGTGCAGTGAATCCCGAGGAT	0.179	-0.141	-0.393	0.0767	0.339	2.81	4.31	5.78	3.66	6.27	2.08	2.5	0.765	0.971	0.819	0.0221	0.246	-0.0111	0.256	0.518
GGAACGAGGGCATACGAGTTGATAGCATGGCGAT	1.33	0.61	-0.418	-0.0696	-0.795	1.25	1.28	0.666	0.135	0.26	2.9	1.74	0.174	-0.54	0.0813	3.18	0.351	0.371	-0.394	1.7
TCATCTAGGTAAAAGGTGAAAGTCGGTGTGGTAA	1.68	1.89	0.186	1.97	0.11	5.64	10	9.2	8.75	10.8	5.49	5.73	2.1	1.06	2.69	1.53	0.241	2.8	1.26	2.15
CCAGACAGGTAAGAAGGTAACTCAGCCTCGATTA	0.251	0.138	-0.169	0.0955	-0.296	0.0886	0.35	-0.153	-0.728	-0.359	0.139	-0.122	-0.475	-0.368	0.961	0.129	0.112	0.274	0.51	0.0631
GCAGACAGGTGATACGCAGGTAACTCAGGGTGGC	-0.378	-0.342	-0.563	-0.687	-1.16	-0.129	0.508	-0.512	-0.33	-0.762	-0.192	-0.471	-0.737	-0.846	-0.0293	-0.424	-0.57	0.0928	-0.408	-0.253
GTACCAAGGTCAATAGGTCGTTGATGAGTAGGCG	6.19	4.5	0.864	3.74	0.614	5.37	5.15	5.05	2.14	4.13	2.92	4.42	-0.00557	0.159	2.8	4.09	0.916	4.91	0.768	5.2
CTTGCTAGGTCAATGGTCAGCTAAAGCAGCTCGC	2.93	2.77	0.107	1.33	-0.0348	3.41	5.43	5.94	4.16	5.69	5.14	4.93	-0.161	0.902	0.936	0.794	-0.623	1.83	-0.394	3.79
